Experimental data as given in the supplement of paper PMC12067093, “Discovery and optimisation of a covalent ligand for TRIM25 and its application to targeted protein ubiquitination” (Chemical Science, 2025).
About 21,000 targets were measured; listed, in parts, are those with the largest changes and a random draw of the rest.

Compound: CC1Cc2ccccc2N1C(=O)C1CCCN(C1)C(=O)CCl (mixture of isomers) [TRIM25 ligand 11 (diastereomer mixture)]
Assay: probe-labelled cysteine peptide fold change vs DMSO (competition) (log2 fold change); higher = less target engagement (more negative = stronger competition)
Settings: THP-1, incubation time: 4 h
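Further: competitive chemoproteomic profiling in live THP-1 cells with an iodoacetamide desthiobiotin (IA-DTB) probe, comparing probe-labelled peptide intensities in compound-treated cells against DMSO-treated controls.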

Sequence of UniProt P68402 (P68402 whole entry, looked up): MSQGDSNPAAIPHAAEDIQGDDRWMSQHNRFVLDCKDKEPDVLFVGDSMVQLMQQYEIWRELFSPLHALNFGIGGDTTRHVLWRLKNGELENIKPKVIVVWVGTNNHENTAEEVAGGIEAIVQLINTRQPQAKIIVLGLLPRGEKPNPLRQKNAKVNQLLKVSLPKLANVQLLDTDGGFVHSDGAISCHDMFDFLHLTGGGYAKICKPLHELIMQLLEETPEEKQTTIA
Sequence of UniProt Q8NI08 (Q8NI08 whole entry, looked up): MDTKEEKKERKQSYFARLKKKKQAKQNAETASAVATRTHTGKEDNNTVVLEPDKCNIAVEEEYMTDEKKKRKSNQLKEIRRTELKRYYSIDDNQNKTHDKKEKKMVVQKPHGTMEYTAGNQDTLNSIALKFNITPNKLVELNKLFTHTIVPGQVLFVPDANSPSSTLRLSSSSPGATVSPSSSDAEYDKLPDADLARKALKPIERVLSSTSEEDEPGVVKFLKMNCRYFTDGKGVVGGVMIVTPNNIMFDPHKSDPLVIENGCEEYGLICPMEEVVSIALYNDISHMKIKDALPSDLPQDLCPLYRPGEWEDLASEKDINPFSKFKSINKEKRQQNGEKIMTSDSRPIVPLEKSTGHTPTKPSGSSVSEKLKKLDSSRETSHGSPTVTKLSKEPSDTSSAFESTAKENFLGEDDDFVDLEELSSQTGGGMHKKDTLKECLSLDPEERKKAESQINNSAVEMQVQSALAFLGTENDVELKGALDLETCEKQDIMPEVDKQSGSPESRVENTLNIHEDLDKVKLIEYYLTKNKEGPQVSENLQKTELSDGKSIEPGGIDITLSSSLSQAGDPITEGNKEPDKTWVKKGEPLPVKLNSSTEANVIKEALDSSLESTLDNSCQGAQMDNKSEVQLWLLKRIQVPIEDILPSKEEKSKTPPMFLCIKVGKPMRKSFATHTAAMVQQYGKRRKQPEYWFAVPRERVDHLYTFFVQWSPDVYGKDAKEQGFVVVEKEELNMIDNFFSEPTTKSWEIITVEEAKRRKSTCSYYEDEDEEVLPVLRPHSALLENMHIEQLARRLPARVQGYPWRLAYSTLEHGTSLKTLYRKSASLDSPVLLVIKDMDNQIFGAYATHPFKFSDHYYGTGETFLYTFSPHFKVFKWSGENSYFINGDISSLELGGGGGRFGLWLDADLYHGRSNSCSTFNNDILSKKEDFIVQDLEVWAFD
Sequence of UniProt Q9ULE6 (Q9ULE6 whole entry, looked up): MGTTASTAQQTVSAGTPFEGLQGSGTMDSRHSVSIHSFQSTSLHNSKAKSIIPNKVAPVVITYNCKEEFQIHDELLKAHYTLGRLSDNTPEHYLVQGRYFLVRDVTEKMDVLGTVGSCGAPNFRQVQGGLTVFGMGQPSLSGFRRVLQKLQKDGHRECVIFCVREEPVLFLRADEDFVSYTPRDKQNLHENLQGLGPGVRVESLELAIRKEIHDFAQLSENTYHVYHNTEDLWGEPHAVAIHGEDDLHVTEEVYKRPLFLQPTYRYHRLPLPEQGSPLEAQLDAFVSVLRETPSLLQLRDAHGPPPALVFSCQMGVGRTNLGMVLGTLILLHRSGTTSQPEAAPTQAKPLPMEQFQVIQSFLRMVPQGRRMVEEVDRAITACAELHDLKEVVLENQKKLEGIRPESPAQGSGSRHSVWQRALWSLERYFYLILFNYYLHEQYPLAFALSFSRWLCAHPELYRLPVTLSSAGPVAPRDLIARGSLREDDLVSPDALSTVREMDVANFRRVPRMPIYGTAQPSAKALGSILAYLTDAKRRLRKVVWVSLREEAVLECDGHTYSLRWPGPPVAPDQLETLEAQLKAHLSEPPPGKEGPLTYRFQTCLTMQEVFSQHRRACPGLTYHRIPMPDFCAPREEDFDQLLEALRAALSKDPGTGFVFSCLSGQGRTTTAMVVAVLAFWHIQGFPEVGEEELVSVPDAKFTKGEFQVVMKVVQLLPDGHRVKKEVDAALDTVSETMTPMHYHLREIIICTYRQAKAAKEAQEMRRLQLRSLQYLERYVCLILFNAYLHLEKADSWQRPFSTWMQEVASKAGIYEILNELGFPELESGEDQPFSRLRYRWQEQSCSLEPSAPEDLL
Sequence of UniProt P46087 (P46087 whole entry, looked up): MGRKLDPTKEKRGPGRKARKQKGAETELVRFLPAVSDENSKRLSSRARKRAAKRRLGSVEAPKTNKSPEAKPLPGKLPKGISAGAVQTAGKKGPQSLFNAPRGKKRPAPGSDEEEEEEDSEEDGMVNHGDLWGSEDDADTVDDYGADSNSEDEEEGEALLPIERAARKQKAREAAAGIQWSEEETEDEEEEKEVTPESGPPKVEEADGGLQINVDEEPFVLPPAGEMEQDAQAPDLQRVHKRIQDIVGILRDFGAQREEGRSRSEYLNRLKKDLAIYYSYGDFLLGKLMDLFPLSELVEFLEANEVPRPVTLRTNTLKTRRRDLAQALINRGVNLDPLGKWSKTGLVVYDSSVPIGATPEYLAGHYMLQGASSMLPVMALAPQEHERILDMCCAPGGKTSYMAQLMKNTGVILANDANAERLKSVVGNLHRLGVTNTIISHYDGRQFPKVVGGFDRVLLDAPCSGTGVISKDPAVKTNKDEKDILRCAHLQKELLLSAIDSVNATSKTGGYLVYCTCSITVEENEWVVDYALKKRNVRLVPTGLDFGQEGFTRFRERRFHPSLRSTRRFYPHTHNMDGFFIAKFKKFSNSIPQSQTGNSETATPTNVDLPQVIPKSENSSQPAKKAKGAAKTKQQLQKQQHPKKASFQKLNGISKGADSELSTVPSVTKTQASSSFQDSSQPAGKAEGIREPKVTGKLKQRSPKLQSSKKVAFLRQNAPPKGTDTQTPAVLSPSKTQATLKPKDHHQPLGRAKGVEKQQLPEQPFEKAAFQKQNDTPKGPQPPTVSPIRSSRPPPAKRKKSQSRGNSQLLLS
Sequence of UniProt Q5SY16 (Q5SY16 whole entry, looked up): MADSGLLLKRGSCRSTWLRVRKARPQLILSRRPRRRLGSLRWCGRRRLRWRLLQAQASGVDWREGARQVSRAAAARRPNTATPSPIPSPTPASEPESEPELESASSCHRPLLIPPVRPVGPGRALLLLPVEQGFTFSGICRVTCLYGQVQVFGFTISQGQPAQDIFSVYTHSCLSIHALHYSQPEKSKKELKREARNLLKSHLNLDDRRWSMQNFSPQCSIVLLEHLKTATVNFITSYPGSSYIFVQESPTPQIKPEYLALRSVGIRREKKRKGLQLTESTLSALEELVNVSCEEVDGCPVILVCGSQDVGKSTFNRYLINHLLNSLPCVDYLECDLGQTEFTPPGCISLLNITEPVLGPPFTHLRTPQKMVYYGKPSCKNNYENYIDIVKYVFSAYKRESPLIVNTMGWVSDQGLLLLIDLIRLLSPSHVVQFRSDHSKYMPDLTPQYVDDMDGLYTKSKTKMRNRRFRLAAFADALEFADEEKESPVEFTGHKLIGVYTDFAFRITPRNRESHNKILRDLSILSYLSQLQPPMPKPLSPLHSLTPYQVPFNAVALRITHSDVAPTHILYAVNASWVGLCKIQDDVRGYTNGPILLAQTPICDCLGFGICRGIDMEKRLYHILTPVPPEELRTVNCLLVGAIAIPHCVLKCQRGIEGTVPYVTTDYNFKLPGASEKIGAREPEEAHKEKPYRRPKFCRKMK
Sequence of UniProt Q8N1F7 (Q8N1F7 whole entry, looked up): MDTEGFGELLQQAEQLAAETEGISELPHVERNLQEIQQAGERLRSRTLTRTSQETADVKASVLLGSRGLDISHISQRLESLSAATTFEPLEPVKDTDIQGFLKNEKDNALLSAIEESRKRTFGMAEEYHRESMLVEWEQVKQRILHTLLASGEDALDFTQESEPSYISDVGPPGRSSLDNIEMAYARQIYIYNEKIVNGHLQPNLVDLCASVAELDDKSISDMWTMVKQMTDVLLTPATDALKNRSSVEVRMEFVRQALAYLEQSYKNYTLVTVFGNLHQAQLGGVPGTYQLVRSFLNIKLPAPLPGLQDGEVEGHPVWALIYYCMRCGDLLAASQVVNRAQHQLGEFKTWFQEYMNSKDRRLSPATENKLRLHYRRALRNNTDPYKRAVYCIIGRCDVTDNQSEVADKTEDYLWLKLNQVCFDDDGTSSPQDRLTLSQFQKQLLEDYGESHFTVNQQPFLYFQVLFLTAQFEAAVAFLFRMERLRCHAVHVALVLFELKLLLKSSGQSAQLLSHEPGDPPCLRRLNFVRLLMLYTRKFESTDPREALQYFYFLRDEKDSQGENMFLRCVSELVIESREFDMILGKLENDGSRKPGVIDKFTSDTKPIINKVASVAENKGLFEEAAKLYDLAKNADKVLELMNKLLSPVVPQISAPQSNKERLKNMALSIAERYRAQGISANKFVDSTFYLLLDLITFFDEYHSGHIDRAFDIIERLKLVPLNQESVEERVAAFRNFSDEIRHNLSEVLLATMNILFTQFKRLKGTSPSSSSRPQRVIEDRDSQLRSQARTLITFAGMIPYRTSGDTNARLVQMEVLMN
Sequence of UniProt Q86X76 (Q86X76 whole entry, looked up): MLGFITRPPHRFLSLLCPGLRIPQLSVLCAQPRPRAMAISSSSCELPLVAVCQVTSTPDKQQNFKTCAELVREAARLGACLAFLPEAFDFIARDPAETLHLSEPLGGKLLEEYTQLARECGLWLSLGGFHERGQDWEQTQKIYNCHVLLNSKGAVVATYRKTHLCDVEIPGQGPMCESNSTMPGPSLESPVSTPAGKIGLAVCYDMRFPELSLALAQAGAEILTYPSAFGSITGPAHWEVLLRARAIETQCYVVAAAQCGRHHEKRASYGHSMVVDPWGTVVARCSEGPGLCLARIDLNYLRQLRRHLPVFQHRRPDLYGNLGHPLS
Sequence of UniProt P61970 (P61970 whole entry, looked up): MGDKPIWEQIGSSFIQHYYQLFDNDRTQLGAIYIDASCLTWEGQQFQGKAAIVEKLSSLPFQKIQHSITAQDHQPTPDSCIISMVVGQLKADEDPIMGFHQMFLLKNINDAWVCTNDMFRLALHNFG

Row | Target | probe-labelled cysteine peptide fold change (10 µM) | probe-labelled cysteine peptide fold change (50 µM)
1 | NFX1_Q12986_295_STCDSENLAVINK (UniProt Q12986) | 0.0624 | -0.0282
2 | PDS5A_Q29RF7_686_VLSFTHPTSFHSAETYESLLQCLR (UniProt Q29RF7) | -0.152 | -0.172
3 | NUTF2_P61970_80_IQHSITAQDHQPTPDSCIISMVVGQLKADEDPIMGFHQMFLLK (UniProt P61970) | -0.758 | -0.409
4 | P4HB_P07237_53+56_YLLVEFYAPWCGHCK (UniProt P07237) | -0.316 | -0.77
5 | PAICS_P22234_266_SESQCR (UniProt P22234) | 1.85 | 1.12
6 | NCOA7_Q8NI08_487_GALDLETCEK (UniProt Q8NI08) | -0.182 | -0.181
7 | PATZ1_Q9HBE1_297_EAGILPCGLCGK (UniProt Q9HBE1) | 0.00899 | -0.0723
8 | NID1_P14543_679_EGSPDALQNPCYIGTHGCDTNAACRPGPR (UniProt P14543) | 0.112 | -0.182
9 | NCDN_Q9UBB6-2_5_ASDCEPALNQAEGR (UniProt Q9UBB6) | 0.0744 | -0.297
10 | NEK1_Q96PY6_276_FLSPQLIAEEFCLK (UniProt Q96PY6) | 0.0381 | 0.161
11 | NKRF_O15226_386_VFLQDHCLAEGYGTKK (UniProt O15226) | -0.274 | -0.153
12 | NT5DC2_Q9H857_475_FSDLYMASLSCLLNYR (UniProt Q9H857) | 0.0123 | 0.0662
13 | NUDT14_O95848_12_CAASPYLRPLTLHYR (UniProt O95848) | -0.125 | 0.0208
14 | OPLAH_O14841_1053_DIPLNQGCLAPVR (UniProt O14841) | -0.146 | 0.136
15 | NOP2_P46087_393_ILDMCCAPGGK (UniProt P46087) | -0.0381 | -0.0998
16 | OTX1_P32242_340_LNFNSPDCLDYK (UniProt P32242) | 0.161 | -0.0204
17 | NFRKB_Q6P4R8_17_MDSLDHMLTDPLELGPCGDGHGTR (UniProt Q6P4R8) | -0.196 | -1.37
18 | NLRX1_Q86UT6_259_LAGTGLCSDPEEPQEPAAIIVNLLR (UniProt Q86UT6) | 0.274 | -0.746
19 | PALD1_Q9ULE6_631_IPMPDFCAPREEDFDQLLEALR (UniProt Q9ULE6) | 0.052 | 0.057
20 | PAK2_Q13177_352_ECLQALEFLHANQVIHR (UniProt Q13177) | 0.0134 | 0.223

Row | Target | probe-labelled cysteine peptide fold change (10 µM) | probe-labelled cysteine peptide fold change (50 µM)
21 | NCKIPSD_Q9NZQ3_138_QPNGVCR (UniProt Q9NZQ3) | -0.0933 | -0.32
22 | NLRX1_Q86UT6_779_DLRDLLLHDQCQITTLR (UniProt Q86UT6) | -0.173 | -0.114
23 | NLN_Q9BYT8_451_YNHAACFGLQPGCLLPDGSR (UniProt Q9BYT8) | 0.193 | 0.181
24 | NUP93_Q8N1F7_328_CGDLLAASQVVNR (UniProt Q8N1F7) | 0.0268 | 0.221
25 | NUS1_Q96E22_235_QKRPTDLDVDTLASLLSSNGCPDPDLVLK (UniProt Q96E22) | -0.332 | -0.641
26 | NUP155_O75694_667_HNGICIYFSR (UniProt O75694) | -0.0348 | 0.207
27 | P4HB_P07237_397+400_NVFVEFYAPWCGHCK (UniProt P07237) | -0.122 | -0.34
28 | NUP160_Q12769_529_NLQQEFWCK (UniProt Q12769) | 0.248 | 0.177
29 | PAFAH1B2_P68402_206_ICKPLHELIMQLLEETPEEK (UniProt P68402) | -0.486 | -0.692
30 | PDF_Q9HBH1_222_IIQHEMDHLQGCLFIDK (UniProt Q9HBH1) | -0.0352 | 0.0675
31 | NIT1_Q86X76_251+259_AIETQCYVVAAAQCGR (UniProt Q86X76) | 0.553 | 0.575
32 | PA2G4_Q9UQ80_296_MGVVECAKHELLQPFNVLYEK (UniProt Q9UQ80) | -0.781 | -0.434
33 | PACSIN2_Q9UNF0_465_MEDEDEQGWCK (UniProt Q9UNF0) | 0.118 | 0.00577
34 | PARP4_Q9UKK3_1099_LLVYGFIPHCTQATLCALIQEK (UniProt Q9UKK3) | 0.224 | -0.243
35 | NOL9_Q5SY16_219_WSMQNFSPQCSIVLLEHLK (UniProt Q5SY16) | 0.0873 | 0.0078
36 | NOL6_Q9H6R4_256_LHPCPPPDFFRPCR (UniProt Q9H6R4) | 0.0181 | 0.0433
37 | PAICS_P22234_100_CGETAFIAPQCEMIPIEWVCR (UniProt P22234) | 0.00496 | 0.1
38 | NDRG1_Q92597_289_MADCGGLPQISQPAK (UniProt Q92597) | -0.006 | -0.0335
39 | ORC3_Q9UBD5_158_LISQLMDCCVDIK (UniProt Q9UBD5) | -0.0854 | -0.134
40 | NUP210_Q8TEM1_746_FVCAPPSR (UniProt Q8TEM1) | 0.0568 | 0.329
